Source: PubChem BioAssay (The Scripps Research Institute Molecular Screening Center)
NOTCH agonist = agonists of NOTCH signaling; NOTCH signaling luciferase reporter cells, luminescence; activation, % at 2.5 µM; 15,000 tested, 0.4% active; in the data active means activation above about 2.2%
S1P1 agonist = activates the human S1P1 receptor | P21453 | activation, % at 4.5 µM | AID 1044 | S1P1 agonist cell-based reporter assay | 16,000 tested, 1.5% active; in the data active means activation above about 80%
TLR4-MyD88 inh = inhibitors of human TLR4-MyD88 binding; O00206; Cell-based TLR4-MyD88 binding inhibition assay; inhibition, % at 10 µM; 16,000 tested, 0.06% active; in the data active means inhibition above about 45%
OPRK1 antag MB = OPRK1 (human) antagonism, Maybridge screen; P41145; OPRK1 cells, antagonist mode, fluorescence readout; inhibition, % at 9 µM; 16,000 tested, 0.4% active; AID 652031; in the data active means inhibition above about 50%
Target sequence (P41145 whole entry, looked up): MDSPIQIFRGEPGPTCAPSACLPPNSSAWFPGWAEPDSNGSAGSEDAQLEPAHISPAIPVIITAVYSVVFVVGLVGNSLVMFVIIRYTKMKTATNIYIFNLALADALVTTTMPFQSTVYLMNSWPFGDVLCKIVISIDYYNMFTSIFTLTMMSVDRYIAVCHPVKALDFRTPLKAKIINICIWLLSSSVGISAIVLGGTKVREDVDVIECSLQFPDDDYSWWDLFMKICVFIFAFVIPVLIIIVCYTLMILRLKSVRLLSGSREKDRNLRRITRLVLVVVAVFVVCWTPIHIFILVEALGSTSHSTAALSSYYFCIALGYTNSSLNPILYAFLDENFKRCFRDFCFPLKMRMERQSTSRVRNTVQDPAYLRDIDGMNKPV
Numbers without * were called inactive. Rows were chosen to be rich in hits. Some 2.2% of all compounds tested hit in one or more screens of this group.

Screening FC(F)(F)c1cc(-c2ccc(-c3ccn[nH]3)o2)cc(C(F)(F)F)c1 returned NOTCH agonist 0, S1P1 agonist 102*, TLR4-MyD88 inh 2 and OPRK1 antag MB -1.
Cn1ccnc1S/C(=C/C=C(C#N)C#N)c1ccc(Cl)cc1 was read as NOTCH agonist -1, S1P1 agonist 25, TLR4-MyD88 inh -5 and OPRK1 antag MB 20.
For O=C(OC1CCSC1)c1cc(C(F)(F)F)cc(C(F)(F)F)c1 (stereo not drawn) the results were S1P1 agonist 120*, TLR4-MyD88 inh 12 and OPRK1 antag MB 7.
`O=C1CNC(=S)N1Cc1cccs1` gave NOTCH agonist 0, S1P1 agonist 98*, TLR4-MyD88 inh 13 and OPRK1 antag MB 11.
Screening CC(=O)Nc1ccc(NC(=O)Nc2ccccc2)cc1 returned NOTCH agonist 0, S1P1 agonist -2, TLR4-MyD88 inh -2 and OPRK1 antag MB 0.
Cc1c(C)c(C)c(C(=O)c2ccccc2C(=O)NN)c(C)c1C was read as NOTCH agonist 0, S1P1 agonist 81*, TLR4-MyD88 inh -7 and OPRK1 antag MB -16.
`O=C(Nc1ccc(C(F)(F)F)cc1)O/N=C/c1ccccn1` gave NOTCH agonist 1, S1P1 agonist -7, TLR4-MyD88 inh 5 and OPRK1 antag MB 4.
`N#C/C(N=Cc1ccc(Cl)cc1)=C(\C#N)NC(=O)Nc1ccc(OC(F)(F)F)cc1` gave NOTCH agonist 0, S1P1 agonist 100*, TLR4-MyD88 inh 5 and OPRK1 antag MB 23.
For CCOC(=O)c1cn[nH]c1NC(=S)Nc1cccc(C(F)(F)F)c1 the results were NOTCH agonist -1, S1P1 agonist 41, TLR4-MyD88 inh 21 and OPRK1 antag MB 83*.
For O=C(Nc1ccc(Cl)cc1)c1csc([N+](=O)[O-])c1 the results were NOTCH agonist -1, S1P1 agonist 12, TLR4-MyD88 inh 0 and OPRK1 antag MB 14.
Screening Cc1nnsc1C(=O)Nc1ccc(-n2nc(C(F)(F)F)cc2C(F)(F)F)cc1 returned NOTCH agonist -1, S1P1 agonist 99* and OPRK1 antag MB -4.
Screening COc1ccc(CCNC(C#N)c2ccco2)cc1OC (stereo not drawn) returned NOTCH agonist 0, S1P1 agonist 105*, TLR4-MyD88 inh 4 and OPRK1 antag MB 13.
`CN(C)S(=O)(=O)Oc1ccc(-c2noc(C3CCC3)n2)cc1` gave NOTCH agonist 0, S1P1 agonist 17, TLR4-MyD88 inh 0 and OPRK1 antag MB 9.
Screening C/C(CC(C)(C)C)=N\NC(N)=O returned NOTCH agonist 0, S1P1 agonist -16, TLR4-MyD88 inh 7 and OPRK1 antag MB 23.
For O=C1CCC2=C(CCCC2)N1c1ccccc1 the results were NOTCH agonist 0, S1P1 agonist 2, TLR4-MyD88 inh 45* and OPRK1 antag MB 8.
Cc1nc(-c2ccc(C(F)(F)F)cn2)sc1C(=O)NN was read as NOTCH agonist -1, S1P1 agonist 0, TLR4-MyD88 inh -16 and OPRK1 antag MB 0.
`Cn1c(CNC(=O)OC(C)(C)C)nnc1SCc1ccccc1` gave NOTCH agonist 0, S1P1 agonist -1, TLR4-MyD88 inh -13 and OPRK1 antag MB -5.
Cc1cc(C(=O)N/N=C/c2ccc([N+](=O)[O-])s2)no1 was read as NOTCH agonist 0, S1P1 agonist -13, TLR4-MyD88 inh -5 and OPRK1 antag MB 3.
Screening Cc1cc(N=Nc2cccc(C(F)(F)F)c2)ccc1N returned NOTCH agonist 1, S1P1 agonist 101*, TLR4-MyD88 inh -1 and OPRK1 antag MB 28.
For Cc1c(-c2nc(-c3ccc([N+](=O)[O-])o3)no2)n(C)oc1=O the results were NOTCH agonist 1, S1P1 agonist -11, TLR4-MyD88 inh 2 and OPRK1 antag MB 4.
For O=C(Nc1ccc(F)cc1F)c1csc(Cc2c(Cl)cccc2Cl)n1 the results were NOTCH agonist 0, S1P1 agonist 0, TLR4-MyD88 inh 3 and OPRK1 antag MB -17.
Screening N#CC(CO)Cc1cc([N+](=O)[O-])ccc1N1CCOCC1 (stereo not drawn) returned NOTCH agonist -1, S1P1 agonist 3, TLR4-MyD88 inh -4 and OPRK1 antag MB -4.
For c1ccc(-c2nc(-c3ccc(-c4ccon4)s3)no2)cc1 the results were NOTCH agonist 0, S1P1 agonist 87*, TLR4-MyD88 inh -5 and OPRK1 antag MB 2.
CC(C)(C)c1cc(C(=O)NCc2ccc(C#N)cc2)n(Cc2ccccc2)n1 was read as NOTCH agonist 0, S1P1 agonist 5, TLR4-MyD88 inh -7 and OPRK1 antag MB 2.
Cc1nnsc1C(=O)Nc1ccccc1SCc1cccc(C(F)(F)F)c1 was read as NOTCH agonist 0, S1P1 agonist 88*, TLR4-MyD88 inh 9 and OPRK1 antag MB -26.
CSc1nc(/C=N/c2nc(C)cc(C)n2)c(O)n1Cc1cccc(Cl)c1 was read as NOTCH agonist 0, S1P1 agonist 103*, TLR4-MyD88 inh 2 and OPRK1 antag MB -19.
`COC(=O)c1cc(NC(=O)/C=C/c2ccc(OC)c(OC)c2Cl)ccc1N1CCOCC1` gave NOTCH agonist 0, S1P1 agonist 85*, TLR4-MyD88 inh -3 and OPRK1 antag MB -4.
For Cc1nnsc1C(=O)Nc1ccc(-n2nc(C(F)(F)F)cc2-c2cccs2)cc1 the results were NOTCH agonist -1, S1P1 agonist 24, TLR4-MyD88 inh -1 and OPRK1 antag MB -3.
Screening O=[N+]([O-])c1ccc(CSc2ncc3ccccn23)cc1 returned NOTCH agonist 0, S1P1 agonist 1, TLR4-MyD88 inh -15 and OPRK1 antag MB -16.
O=C1/C(=C/c2cccs2)CN(Cc2ccccc2)C/C1=C\c1cccs1 was read as NOTCH agonist -1, S1P1 agonist -19, TLR4-MyD88 inh 3 and OPRK1 antag MB 23.
`O=[N+]([O-])c1ccc(-c2ccc(-c3ccc([N+](=O)[O-])cc3)o2)cc1` gave NOTCH agonist -1, S1P1 agonist 66, TLR4-MyD88 inh 8 and OPRK1 antag MB 45.
Screening CC(C)(C)CN/C(C#N)=C(\N)C#N returned NOTCH agonist -1, S1P1 agonist 106*, TLR4-MyD88 inh 13 and OPRK1 antag MB 3.
`CC(=O)C(N=Nc1ccc2c(c1)COCO2)C(C)=O` gave NOTCH agonist 0, S1P1 agonist -10, TLR4-MyD88 inh 9 and OPRK1 antag MB -10.
Screening Cc1cc(C(=O)Nc2nc3ccc(Cl)cc3s2)nn1C returned NOTCH agonist -1, S1P1 agonist 103*, TLR4-MyD88 inh 10 and OPRK1 antag MB 1.
Screening O=C1CCC(O)N1CCc1cnc[nH]1 (stereo not drawn) returned NOTCH agonist 0, S1P1 agonist 1, TLR4-MyD88 inh 5 and OPRK1 antag MB 14.
For Cn1nc(C(C)(C)C)cc1C(=O)NCc1ccc2c(c1)OCO2 the results were NOTCH agonist -1, S1P1 agonist 84*, TLR4-MyD88 inh 3 and OPRK1 antag MB -21.
For CC(=O)Nc1ccccc1-c1nnc(-c2ccc(C(C)(C)C)cc2)o1 the results were NOTCH agonist 0, S1P1 agonist 104*, TLR4-MyD88 inh 0 and OPRK1 antag MB 4.
Cc1noc(-c2ccccc2)c1NC(=O)N1CCN(C)CC1 was read as NOTCH agonist -1, S1P1 agonist -19, TLR4-MyD88 inh -6 and OPRK1 antag MB 5.
O=S(=O)(Nc1ccc(C(F)(F)F)cc1Cl)c1cc(Br)c(Cl)s1 was read as NOTCH agonist 0, S1P1 agonist 113*, TLR4-MyD88 inh -18 and OPRK1 antag MB 7.
`COC(=O)c1cc(NC(=O)c2c(Cl)cccc2Cl)ccc1N1CCOCC1` gave NOTCH agonist 0, S1P1 agonist -11, TLR4-MyD88 inh -6 and OPRK1 antag MB 10.
